Experimental data as given in PubChem BioAssay AID504843 (Broad Institute, 2011).
In all, about 1,200 compounds went through this assay and about 360 (30%) were called active. Only a sample is shown. Potency and affinity values are given separately. Values without a mark were called inactive. The rule behind the calls is not given here.

Experiment: bacterial growth inhibition, dose response, counter-screen, BacTiter-Glo luminescence, cherry-picked samples (AID 504843);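 note: growth measured after 8 h incubation at 30 °C; 0% = median of sample compound wells and -100% = antibiotic control wells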
Details: BacTiter-Glo ATP luminescence; series mostly up to 15 µM; activity change, negative = inhibition: at the top concentration

SMILES	activity change, negative = inhibition [%]
CCN(CC)S(=O)(=O)c1ccc(NC(=O)Cc2cccs2)cc1	-7.71
Oc1ccc(/C=N/Nc2ccccc2)cc1	8.18
COc1ccc(-c2cc(C(F)(F)F)c3c(n2)sc2c(O)cc(=O)[nH]c23)c(OC)c1	2.95
CC(C)c1cccc(C(C)C)c1OC(=O)[C@H]1OC(C(C)(C)C)=C[C@@H]1c1ccccc1	8.97
COC(=O)CN1C(=O)C(O)=C(C(C)=O)C1c1ccc([N+](=O)[O-])cc1 (stereo not drawn)	-2.84
Cc1c(N2C(=O)c3cccc4cccc(c34)C2=O)c(=O)n(-c2ccccc2)n1C	-4.07
CCCc1c(O)nc(SC2CC(=O)N(c3ccc(OC)cc3)C2=O)[nH]c1=O (stereo not drawn)	7.76
CC(C)CNC(=S)NC1CCCC1	14.6
COc1cc(SC)ccc1C(=O)Nc1cc(C)ccn1	9.39
COc1cc2cc(C(c3nnnn3Cc3ccc(F)cc3)N3CCCCCC3)c(=O)[nH]c2cc1OC (stereo not drawn)	24.9
O=C(O)C1CCCCN1S(=O)(=O)c1ccc(Cl)s1 (stereo not drawn)	8.83
O=S(=O)(NC1CCCC1)c1cc(F)ccc1F	-12.1
Cc1cc(=O)oc2cc(OCC(=O)OCC(=O)N3CCc4ccccc43)ccc12	-9.69
CCc1nc2nc(C)c(NS(=O)(=O)c3ccc(Cl)s3)c(=O)n2[nH]1	-0.224
Cc1ccc(=O)n(-c2ccccc2)c1	13.6
COc1ccc(Cl)cc1S(=O)(=O)Nc1noc2ccccc12	19.9
COc1ccc(Cc2nnc(NS(=O)(=O)c3ccc(Cl)cc3)s2)cc1OC	-1.52
CC(C)(CO)[C@@H](O)C(=O)NCCC(=O)O	1.6
COc1cc(C(=O)NCCOC(=O)c2cccc(N(C)C)c2)cc(OC)c1OC	-6.73
N#Cc1c(N)nc2c(c1-c1ccncc1)CCCCC2	-1.17
Cc1ccccc1-n1c(SCC(=O)N2CCOCC2)nc(O)c(Cc2ccccc2)c1=O	-10.1
CN(Cc1ccccc1)C(=O)N1CCOCC1	1.22
Cc1cc(C)n2nc(SC(C)C(=O)N3CC(C)OC(C)C3)nc2n1 (stereo not drawn)	1.03
CN1CCN(c2ccc(S(=O)(=O)N3CCCCC3)cc2NC(=O)c2cccc([N+](=O)[O-])c2)CC1	4.22
COc1ccc(OC)c(NC(=O)c2cccnc2)c1	-6.8
O=C(O)c1ccc(N/N=C/c2ccc(-c3ccccc3)cc2)cc1	-0.556
Cc1ccnc(NS(=O)(=O)c2ccc(NS(=O)(=O)c3ccccc3)cc2)n1	-9.57

SMILES	activity change, negative = inhibition [%]
O=C(O)c1ccc(NS(=O)(=O)c2cc(C(=O)O)ccc2Br)cc1	1.32
Brc1ccc(NC2=Nc3ccccc3CC2)cc1	-1.59
C[C@@H]1O[C@@H](Oc2c(-c3ccc(O)c(O)c3)oc3cc(O)cc(O)c3c2=O)[C@H](O)[C@H](O)[C@H]1O	13.4
CC(C)(C)OC(=O)[C@H](Cc1ccccc1)NC(=O)c1nc[nH]c1C(=O)NC1CCN(C(=O)OC(C)(C)C)CC1	16
C[C@H](NC(=O)c1nc[nH]c1C(=O)NCc1ccc(CNC(=O)OC(C)(C)C)cc1)c1ccccc1	-13
O=C(CCc1ccccc1)N1CCN(Cc2ccc(F)cc2Cl)CC1	14.4
Cn1cc(CN2CCC(CO)(CCCc3ccccc3)CC2)c(-c2ccccc2)n1	9.02
CCCn1c(N)c(C(=O)CSc2nc(C)cs2)c(=O)n(C)c1=O	23.1
O=C(Nc1ccccc1OC(F)F)c1oc2ccccc2c1COc1ccccc1	-3.7
O=C(O)CC(NCc1ccco1)C(=O)OCCc1ccccc1 (stereo not drawn)	3.97
CC(/C=N/NC(=O)c1nnn(-c2nonc2N)c1C(C)C)=C\c1ccccc1	0.692
CN1CCN(CCC(=O)Nc2ccc(OCc3ccccc3)cc2)CC1	15.1
CCOc1ccc(NC(C(=O)Nc2cccc(C(C)=O)c2)c2ccccc2)cc1 (stereo not drawn)	-17.9
CCn1c(SCC(=O)Nc2ccc(OC)cc2)nc2c1c(=O)n(C)c(=O)n2C	0.126
CN(c1ccccc1C(=O)Nc1ccc(S(=O)(=O)N2CCOCC2)cc1)S(C)(=O)=O	2.22
CC(C)(C)NC(=O)NC(=O)CSc1ccc(S(=O)(=O)N2CCOCC2)cn1	11.8
Cc1nc(SCc2nc3ccccc3[nH]2)c2oc3ccccc3c2n1	-22.7
COc1ccc([N+](=O)[O-])cc1/C=N/NC(=O)Cc1ccccc1	7.51
O=c1/c(=C/c2ccc(O)c([N+](=O)[O-])c2)sc2nc3ccccc3n12	-4.54
CC(SCC(=O)Nc1ccc(F)cc1)c1nc2ccccc2c(=O)[nH]1 (stereo not drawn)	6.97
Cc1nc2c(=O)n(-c3cccc(C(F)(F)F)c3)nc(C)c2s1	-8.93
CCN1CCCC1CNCc1cccc(OC)c1OCc1ccc(F)cc1 (stereo not drawn)	-0.034
CCN1CCCC1CNC(=O)C(=O)NC(C)C (stereo not drawn)	14.5
O=C(O)c1sccc1OCc1ccccc1	9.78
O=C(CCC1CCCCC1)NCCN1CCOCC1	-15
CCOc1ccc(Br)cc1CNCCN1CCOCC1	-3.4
